Reference: the supplement of paper PMC9023506
Counter-ions that a name gives are not always drawn.

What follows are molecules tested on Danio rerio larvae (5 dpf) (assay: activity during first hour (no stimuli), difference vs DMSO (percentage points (treated minus DMSO)); higher = more of the behaviour than the DMSO vehicle control). Conditions: 10 µM; exposure time: 3 h pre-incubation + 3 h imaging.
Procedure: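 5-dpf wild-type zebrafish larvae were imaged in 96-well plates. They were treated with 190 Tocris FDA-approved drugs at 10 µM (1 µl/ml DMSO) for 3 h before and 3 h during imaging at 28.5 °C, 48 larvae per drug. Automated image analysis gave % time moving and optomotor responses. Values are drug group mean minus DMSO vehicle mean (n=844), in percentage points, for 10 behaviours.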

Structure (SMILES)	activity during first hour
C/C(O)=C(\C#N)C(=O)Nc1ccc(C(F)(F)F)cc1 [Teriflunomide]	-8.27
N#C[C@@H]1C[C@@H]2C[C@@H]2N1C(=O)[C@@H](N)C12CC3CC(CC(O)(C3)C1)C2 [Saxagliptin hydrochloride]	1.74
CC[C@H](C)C(=O)O[C@H]1C[C@@H](C)C=C2C=C[C@H](C)[C@H](CC[C@@H]3C[C@@H](O)CC(=O)O3)[C@H]21 [Lovastatin]	-0.394
CCCC1O[C@@H]2C[C@H]3[C@@H]4CCC5=CC(=O)C=C[C@]5(C)[C@H]4[C@@H](O)C[C@]3(C)[C@]2(C(=O)CO)O1 (stereo not given in full) [Budesonide]	4.76
N#Cc1ccc(C(c2ccc(C#N)cc2)n2cncn2)cc1 [Letrozole]	-3.63
CC(C)[C@H]1CC[C@H](C(=O)N[C@H](Cc2ccccc2)C(=O)O)CC1 [Nateglinide]	4.52
CCOC(=O)[C@H](CCc1ccccc1)N[C@H]1CCc2ccccc2N(CC(=O)O)C1=O [Benazepril hydrochloride]	1.65
CC(c1cc2ccccc2s1)N(O)C(N)=O (stereo not given) [Zileuton]	-0.123
CCCc1nc2c(C)cc(-c3nc4ccccc4n3C)cc2n1Cc1ccc(-c2ccccc2C(=O)O)cc1 [Telmisartan]	-6.28
NS(=O)(=O)c1cc2c(cc1Cl)NC(C1CC3C=CC1C3)NS2(=O)=O (stereo not given) [Cyclothiazide]	0.422
CC1CNc2c(cccc2S(=O)(=O)N[C@@H](CCCNC(=N)N)C(=O)N2CC[C@@H](C)C[C@@H]2C(=O)O)C1 (stereo not given in full) [Argatroban]	4.69
CNC(=O)c1ccccc1Sc1ccc2c(/C=C/c3ccccn3)n[nH]c2c1 [Axitinib]	-2.72
CCCc1nc(C(C)(C)O)c(C(=O)O)n1Cc1ccc(-c2ccccc2-c2nnn[nH]2)cc1 [Olmesartan]	12.1
C[C@H](Cc1cc2c(c(C(N)=O)c1)N(CCCO)CC2)NCCOc1ccccc1OCC(F)(F)F [Silodosin]	-1.39
CC[C@H]1OC(=O)[C@H](C)[C@@H](O[C@H]2C[C@@](C)(OC)[C@@H](O)[C@H](C)O2)[C@H](C)[C@@H](O[C@@H]2O[C@H](C)C[C@H](N(C)C)[C@H]2O)[C@](C)(O)C[C@@H](C)CN(C)[C@H](C)[C@@H](O)[C@]1(C)O [Azithromycin]	-12.2
C#C[C@]1(O)CC[C@H]2[C@@H]3CCC4=CC(=O)CC[C@@H]4[C@H]3CC[C@@]21CC [Levonorgestrel]	-8.15
N#Cc1ccc2[nH]cc(CCCCN3CCN(c4ccc5oc(C(N)=O)cc5c4)CC3)c2c1 [Vilazodone hydrochloride]	-24.1
OCCN1C[C@H](O)[C@@H](O)[C@H](O)[C@H]1CO [Miglitol]	-1.33
COc1cc(N)c(Cl)cc1C(=O)NC1CCN(CCCOc2ccc(F)cc2)CC1OC (stereo not given) [Cisapride]	1.47
CC(C)N(CCCCOCC(=O)NS(C)(=O)=O)c1cnc(-c2ccccc2)c(-c2ccccc2)n1 [Selexipag]	4.1

Structure (SMILES)	activity during first hour
O=C(Nc1c(Cl)cncc1Cl)c1ccc(OC(F)F)c(OCC2CC2)c1 [Roflumilast]	-15.3
N[C@@H]1[C@H]2CN(c3nc4c(cc3F)c(=O)c(C(=O)O)cn4-c3ccc(F)cc3F)C[C@@H]12 [Trovafloxacin mesylate]	5.81
COc1c(C)c2c(c(O)c1C/C=C(\C)CCC(=O)O)C(=O)OC2 [Mycophenolic acid]	2.64
CC(C)(C(=O)O)c1ccc(C(O)CCCN2CCC(C(O)(c3ccccc3)c3ccccc3)CC2)cc1 (stereo not given) [Fexofenadine hydrochloride]	5.4
OCCOCCN1CCN(C2=Nc3ccccc3Sc3ccccc32)CC1 [Quetiapine hemifumarate]	12.9
Nc1nc(Cl)nc2c1ncn2[C@@H]1O[C@H](CO)[C@@H](O)[C@@H]1F [Clofarabine]	-3.77
O=C1CCc2ccc(OCCCCN3CCN(c4cccc(Cl)c4Cl)CC3)cc2N1 [Aripiprazole]	8.28
Cc1ccc(O)c([C@H](CCN(C(C)C)C(C)C)c2ccccc2)c1 [Tolterodine L-tartrate]	1.86
Cc1ccsc1C(=CCCN1CCC[C@@H](C(=O)O)C1)c1sccc1C [Tiagabine hydrochloride]	7.01
CC(C)c1nc(N(C)S(C)(=O)=O)nc(-c2ccc(F)cc2)c1/C=C/[C@@H](O)C[C@@H](O)CC(=O)O [Rosuvastatin calcium]	3.37
Cc1nnc(C(C)C)n1C1C[C@H]2CC[C@@H](C1)N2CC[C@H](NC(=O)C1CCC(F)(F)CC1)c1ccccc1 (stereo in doubt) [Maraviroc]	-3.61
CC(=O)S[C@@H]1CC2=CC(=O)CC[C@]2(C)[C@H]2CC[C@@]3(C)[C@@H](CC[C@@]34CCC(=O)O4)[C@H]12 [Spironolactone]	-0.165
CN1CC2c3ccccc3Oc3ccc(Cl)cc3C2C1 (stereo not given) [Asenapine maleate]	38.5
COc1ccccc1OCCNCC(O)COc1cccc2[nH]c3ccccc3c12 (stereo not given) [Carvedilol]	-9.72
CCCCc1nc(Cl)c(CO)n1Cc1ccc(-c2ccccc2-c2nnn[nH]2)cc1 [Losartan potassium]	13
Cc1nc(Nc2ncc(C(=O)Nc3c(C)cccc3Cl)s2)cc(N2CCN(CCO)CC2)n1 [Dasatinib]	-11.4
CN(CCOc1ccc(NS(C)(=O)=O)cc1)CCc1ccc(NS(C)(=O)=O)cc1 [Dofetilide]	1.68
CN1CC(=O)N2[C@H](c3ccc4c(c3)OCO4)c3[nH]c4ccccc4c3C[C@@H]2C1=O [Tadalafil]	11
Nc1cccc2c1CN(C1CCC(=O)NC1=O)C2=O (stereo not given) [Lenalidomide]	-5.68
OC(c1cc(C(F)(F)F)nc2c(C(F)(F)F)cccc12)C1CCCCN1 (stereo not given) [Mefloquine hydrochloride]	-1.64
